Values joined by “and” are separate entries in the source; they are usually repeats but may differ in a detail not shown here. Identical values can stand only once. Hit rate of the full screen: of about 5,500 compounds, about 2,000 (36%) were called active. Not shown: some 18% with an inconclusive outcome. No stated cut-off is given here; in the data, active means normalized growth mostly below about 0.91 (no sharp cut-off); inconclusive means no clear call, values can overlap the other calls; inactive means mostly above about 0.92. The list shows a part of the results.
Assay: chemical genetic growth profiling, strain panel (AID 1159580);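 further: tested at 20 µM; growth read once vehicle control cultures reached saturation at 30 °C; 1 = growth at the plate median or of vehicle wells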
Conditions: growth OD

Measured: normalized growth

CS(=O)(=O)Nc1ccc([N+](=O)[O-])cc1Oc1ccccc1
inactive: S. cerevisiae deletion strains, locus YJR066W, strain TOR1, stronger effect = lower value 0.962 | S. cerevisiae deletion strains, locus YJR075W, strain HOC1, stronger effect = lower value 1 | S. cerevisiae deletion strains, locus YKL009W, strain mrt4, stronger effect = lower value 0.944 | S. cerevisiae deletion strains, locus YKL068W, stronger effect = lower value 0.988 | S. cerevisiae deletion strains, locus YKL085W, strain MDH1 (second series), stronger effect = lower value 0.99 | S. cerevisiae deletion strains, locus YKL085W, strain MDH1, stronger effect = lower value 0.99 | S. cerevisiae deletion strains, locus YKL160W, strain elf1, stronger effect = lower value 0.987 | S. cerevisiae deletion strains, locus YKL190W, strain CNB1, stronger effect = lower value 0.983 | S. cerevisiae deletion strains, locus YKR001C, strain vps1, stronger effect = lower value 0.938 | S. cerevisiae deletion strains, locus YKR026C, strain gcn3, stronger effect = lower value 0.987 | S. cerevisiae deletion strains, locus YKR091W, strain srl3, stronger effect = lower value 0.993 | S. cerevisiae deletion strains, locus YLL001W, strain dnm1, stronger effect = lower value 0.975 | S. cerevisiae deletion strains, locus YLL026W, stronger effect = lower value 0.993 | S. cerevisiae deletion strains, locus YLL041C, strain sdh2, stronger effect = lower value 0.995 | S. cerevisiae deletion strains, locus YLR027C, strain aat2, stronger effect = lower value 1 | S. cerevisiae deletion strains, locus YLR039C, strain RIC1, stronger effect = lower value 0.839 | S. cerevisiae deletion strains, locus YLR058C, strain SHM2, stronger effect = lower value 0.966 | S. cerevisiae deletion strains, locus YLR102C, strain apc9, stronger effect = lower value 0.984 | S. cerevisiae deletion strains, locus YLR113W, strain HOG1, stronger effect = lower value 1.03 | S. cerevisiae deletion strains, locus YLR221C, strain rsa3, stronger effect = lower value 0.994 | S. cerevisiae deletion strains, locus YLR258W, strain gsy2, stronger effect = lower value 0.988 | S. cerevisiae deletion strains, locus YLR262C, strain YPT6 (second series), stronger effect = lower value 0.889 | S. cerevisiae deletion strains, locus YLR262C, strain YPT6, stronger effect = lower value 0.75 | S. cerevisiae deletion strains, locus YLR268W, strain sec22, stronger effect = lower value 0.958 | S. cerevisiae deletion strains, locus YLR320W, strain mms22, stronger effect = lower value 0.994 | S. cerevisiae deletion strains, locus YLR330W, strain CHS5, stronger effect = lower value 0.993 | S. cerevisiae deletion strains, locus YLR342W, strain FKS1 (second series), stronger effect = lower value 1.08 | S. cerevisiae deletion strains, locus YLR342W, strain FKS1, stronger effect = lower value 0.997 | S. cerevisiae deletion strains, locus YLR357W, strain rsc2, stronger effect = lower value 0.986 | S. cerevisiae deletion strains, locus YLR370C, strain arc18, stronger effect = lower value 0.999 | S. cerevisiae deletion strains, locus YLR371W, strain rom2, stronger effect = lower value 0.984 | S. cerevisiae deletion strains, locus YLR384C, strain iki3, stronger effect = lower value 0.991 | S. cerevisiae deletion strains, locus YLR418C, strain cdc73, stronger effect = lower value 1.01 | S. cerevisiae deletion strains, locus YML016C, strain PPZ1, stronger effect = lower value 0.989 | S. cerevisiae deletion strains, locus YML032C, strain rad52, stronger effect = lower value 0.958 | S. cerevisiae deletion strains, locus YML120C, strain ndi1, stronger effect = lower value 0.993 | S. cerevisiae deletion strains, locus YML124C, strain tub3, stronger effect = lower value 0.982 | S. cerevisiae deletion strains, locus YMR058W, strain fet3, stronger effect = lower value 0.993 | S. cerevisiae deletion strains, locus YMR078C, strain ctf18, stronger effect = lower value 0.975 | S. cerevisiae deletion strains, locus YMR125W, strain sto1, stronger effect = lower value 0.984 | S. cerevisiae deletion strains, locus YMR129W, stronger effect = lower value 0.983 | S. cerevisiae deletion strains, locus YMR205C, strain PFK2, stronger effect = lower value 0.974 | S. cerevisiae deletion strains, locus YMR223W, strain ubp8, stronger effect = lower value 0.993 | S. cerevisiae deletion strains, locus YMR231W, strain pep5, stronger effect = lower value 1 | S. cerevisiae deletion strains, locus YMR307W, strain GAS1, stronger effect = lower value 1.05 and 0.989 | S. cerevisiae deletion strains, locus YNL067W, strain RPL9B, stronger effect = lower value 0.953 | S. cerevisiae deletion strains, locus YNL071W, strain lat1, stronger effect = lower value 1 | S. cerevisiae deletion strains, locus YNL128W, strain TEP1, stronger effect = lower value 0.981 and 0.986 | S. cerevisiae deletion strains, locus YNL175C, strain NOP13, stronger effect = lower value 0.995 | S. cerevisiae deletion strains, locus YNL183C, strain NPR1, stronger effect = lower value 0.943 | S. cerevisiae deletion strains, locus YNL197C, strain WHI3, stronger effect = lower value 0.99 | S. cerevisiae deletion strains, locus YNL209W, strain ssb2, stronger effect = lower value 0.994 | S. cerevisiae deletion strains, locus YNL224C, strain SQS1, stronger effect = lower value 1 | S. cerevisiae deletion strains, locus YNL233W, strain BNI4, stronger effect = lower value 0.927 | S. cerevisiae deletion strains, locus YNL248C, strain rpa49, stronger effect = lower value 1 | S. cerevisiae deletion strains, locus YNL250W, strain rad50, stronger effect = lower value 0.999 | S. cerevisiae deletion strains, locus YNL271C, strain bni1, stronger effect = lower value 0.972 | S. cerevisiae deletion strains, locus YNL298W, strain CLA4, stronger effect = lower value 0.966 | S. cerevisiae deletion strains, locus YNL307C, strain MCK1, stronger effect = lower value 0.966 | S. cerevisiae deletion strains, locus YNL322C, strain KRE1 (second series), stronger effect = lower value 0.994 | S. cerevisiae deletion strains, locus YNL322C, strain KRE1, stronger effect = lower value 0.986 and 1.01 | S. cerevisiae deletion strains, locus YNR049C, strain mso1, stronger effect = lower value 0.99 | S. cerevisiae deletion strains, locus YNR052C, strain pop2, stronger effect = lower value 0.976 | S. cerevisiae deletion strains, locus YOL006C, strain TOP1, stronger effect = lower value 0.841 | S. cerevisiae deletion strains, locus YOL012C, strain htz1 1.03 | S. cerevisiae deletion strains, locus YOL147C, strain pex11, stronger effect = lower value 0.98 | S. cerevisiae deletion strains, locus YOR001W, strain rrp6, stronger effect = lower value 0.99 | S. cerevisiae deletion strains, locus YOR061W, strain CKA2, stronger effect = lower value 0.964 | S. cerevisiae deletion strains, locus YOR069W, strain VPS5, stronger effect = lower value 0.994 | S. cerevisiae deletion strains, locus YOR070C, strain gyp1, stronger effect = lower value 0.986 | S. cerevisiae deletion strains, locus YOR080W, strain dia2, stronger effect = lower value 0.991 | S. cerevisiae deletion strains, locus YOR083W, strain WHI5 (second series), stronger effect = lower value 0.991 | S. cerevisiae deletion strains, locus YOR083W, strain WHI5, stronger effect = lower value 0.986 | S. cerevisiae deletion strains, locus YOR106W, strain vam3, stronger effect = lower value 1.01 | S. cerevisiae deletion strains, locus YOR136W, strain idh2, stronger effect = lower value 0.977 | S. cerevisiae deletion strains, locus YOR144C, strain elg1, stronger effect = lower value 0.981 | S. cerevisiae deletion strains, locus YOR184W, strain ser1, stronger effect = lower value 0.951 | S. cerevisiae deletion strains, locus YOR231W, strain MKK1, stronger effect = lower value 1.06 | S. cerevisiae deletion strains, locus YOR265W, strain rbl2, stronger effect = lower value 1.01 | S. cerevisiae deletion strains, locus YOR270C, strain vph1, stronger effect = lower value 0.97 | S. cerevisiae deletion strains, locus YOR290C, strain snf2, stronger effect = lower value 0.954 | S. cerevisiae deletion strains, locus YOR316C, strain cot1, stronger effect = lower value 0.961 | S. cerevisiae deletion strains, locus YPL051W, strain arl3, stronger effect = lower value 0.993 | S. cerevisiae deletion strains, locus YPL055C, strain LGE1, stronger effect = lower value 0.879 | S. cerevisiae deletion strains, locus YPL078C, strain atp4, stronger effect = lower value 0.994 | S. cerevisiae deletion strains, locus YPL106C, strain sse1, stronger effect = lower value 0.991 | S. cerevisiae deletion strains, locus YPL240C, strain hsp82, stronger effect = lower value 0.978 | S. cerevisiae deletion strains, locus YPL241C, strain CIN2, stronger effect = lower value 1.01 | S. cerevisiae deletion strains, locus YPL256C, strain CLN2, stronger effect = lower value 1.03 | S. cerevisiae deletion strains, locus YPR119W, strain clb2, stronger effect = lower value 0.973 | S. cerevisiae deletion strains, locus YPR141C, strain kar3, stronger effect = lower value 0.973 | S. cerevisiae deletion strains, locus YPR163C, strain tif3, stronger effect = lower value 0.988 | S. cerevisiae deletion strains, locus YPR167C, strain met16, stronger effect = lower value 0.986 | S. cerevisiae deletion strains, strain wtn01, stronger effect = lower value 0.968 | S. cerevisiae strains, strain wild type, stronger effect = lower value 0.978

Source: PubChem BioAssay AID1159580 (chemical genetic matrix, 2015)
